In PubChem BioAssay (NCATS) one finds Potency and outcome data, which are given here for 26 molecules.

In assay [1] the target is Endonuclease 4 (Escherichia coli (strain K12)) (UniProt P0A6C1). Briefly: Counterscreen for APE1 Inhibitors: qHTS Validation Assay for Inhibitors of Endonuclease IV (AID 1708). The method, boiled down: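 Measured as reaction progress, the fluorescence gain between first and third kinetic reads after adding 50 nM TAMRA/BHQ-2 THF duplex to 2 nM enzyme preincubated 15 min with compound; 2 mM MgCl2, pH 7.5.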
(In general: A counterscreen serves to expose hits that act by an unwanted route or on another target.)

The nature of assay [2]: qHTS for differential inhibitors of proliferation of Plasmodium falciparum line 7G8 (AID 1815).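 Note: parasite growth measured after three days of incubation.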 Note: potency is the fitted concentration of half-maximal effect. A general note: In qHTS, concentration-response curves come from the screen itself.
Assay [3] is described as follows: qHTS for differential inhibitors of proliferation of Plasmodium falciparum line GB4 (AID 1816).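 Note: parasite growth measured after 72 h incubation.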 Note: potency is the fitted concentration of half-maximal effect. The settings on record: Potency: Plasmodium falciparum GB4 proliferation inhibition.
The nature of assay [4]: qHTS for differential inhibitors of proliferation of Plasmodium falciparum line D10 (AID 1877).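 Note: parasites grown with compound for 72 h before DNA staining.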 Note: potency is the fitted concentration of half-maximal effect.
Assay [5] in a line: qHTS for differential inhibitors of proliferation of Plasmodium falciparum line Dd2 (AID 1882). Note: nearly all actives have a fitted effect of over 65% in size. Note: potency is the fitted concentration of half-maximal effect. Particulars: Potency: Plasmodium falciparum Dd2 proliferation inhibition. In short, it runs like this:
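RBC culture, 0.3% parasitemia / 2.5% Hct final; cpd added by pin tool in DMSO; 72 h, 37 C, 5% CO2; lysis buffer + SYBR Green I, o/n RT dark; FI 485/535; norm. to artemisinin 0.29 uM and DMSO.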

Assay [6] in a line: qHTS for differential inhibitors of proliferation of Plasmodium falciparum line W2 (AID 1883).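 Note: parasites grown with compound for 72 h before lysis and staining.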 Note: potency is the fitted concentration of half-maximal effect. The settings on record: Potency: Plasmodium falciparum W2 proliferation inhibition.
The nature of assay [7]: qHTS for differential inhibitors of proliferation of Plasmodium falciparum line 3D7 (AID 1876). Note: potency is the fitted concentration of half-maximal effect.
The nature of assay [8]: qHTS for differential inhibitors of proliferation of Plasmodium falciparum line HB3 (AID 1886).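 Note: parasites grown with compound for 72 h before SYBR Green readout.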 Note: potency is the fitted concentration of half-maximal effect. Particulars: Potency: Plasmodium falciparum HB3 proliferation inhibition.
Assay [9] is described as follows: qHTS Assay for Identification of Small Molecule Inducers of Hypoxia Response (AID 2120; active = well fitted curve in the direction sought with a large enough effect in the signal ratio, with a control signal flat, not every such curve was filed as active; the % refers to the signal ratio). An excerpt:
NIH Chemical Genomics Center [NCGC]
NIH Molecular Libraries Screening Centers Network [MLSCN]
National Institutes of Environmental Health Sciences [NIEHS]
National Toxicology Program [NTP]
Hypoxia-inducible factor-1 (HIF-1) is the major hypoxia-regulated transcription factor that controls cellular responses to low oxygen concentration. HIF-1 is composed of two subunits: hypoxia responsive HIF-1a and constitutively expressed HIF-1b, which is also known as aryl hydrocarbon receptor nuclear translocator. During hypoxic conditions, HIF-1a heterodimerizes with HIF-1b and translocates into the nucleus where the HIF-1 complex binds to the hypoxia-response element (HRE) and activates expression of target genes such as VEGF (vascular endothelial growth factor). The HIF-1 pathway is essential to normal growth and development, and is involved in the pathophysiology of cancer, inflammation, and ischemia.
Using a beta-lactamase reporter-gene under control of the hypoxia response element, a cell-based assay [CellSensor(TM) HRE-bla ME-180 developed by Invitrogen Corp.] was used to measure hypoxia-induced signaling. Library compounds were measured for their ability to induce the reporter gene activity. Compounds were screened in a titration series in 1536-well format. The inducers were identified based on the AC50 values derived from the screening data.
NCGC Assay Protocol Summary
2500 cells/5uL in Opti-MEM medium containing 0.5% dialyzed FBS, 0.1 mM NEAA, 1 mM sodium pyruvate and 10 mM HEPES was dispensed into 1536-well plates and cells were cultured at 37 degrees Celsius for 4-5 hours and then 23 nL of compounds or DMSO were delivered to each well using a pin tool. The plates were incubated at 37 degrees Celsius for 17 hours. 1 uL of CCF4-dye mixture was added to each well. After incubated at room temperature for 2.5 hours the plates were measured on an EnVision plate reader at Excitation 405nm, Emission1=460nm and Emission 2=530nm. The %Activity was determined from the ratio of 460nm/530nm.

Assay [10] is described as follows: qHTS Assay for Modulators of Human Peripheral Myelin Protein 22 (PMP22) Expression/Activity (AID 1967; active = well fitted curve in the direction sought with a large enough effect in the signal ratio; the % refers to the signal ratio). In short, it runs like this:
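MSC80 mouse Schwann cells stably carrying Pmp22 promoter–green click beetle luciferase plus EF-alpha–red luciferase control were dosed for 24h at 37 °C. Dual-colour luminescence was filter-overlap corrected; %Activity came from green/red ratio versus untreated cells.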

The structures appear in SMILES notation. Records with an inconclusive call do not appear. Calls of active or inactive are those of the source. Unless noted, calls come from the whole dose curve; as a rule, active = well fitted curve in the direction sought with a large enough effect; inconclusive = small, poorly fitted or top-dose-only effect, or another doubt; inactive = no such curve, though single readings can be large; an effect the other way counts as inactive or inconclusive.

Consider `CC12CC3CC(C)(C1)CC(N)(C3)C2`, for which the Potency result in [1] and in assay [4] was “inactive” each time. In addition, the Potency is 11.2 µM (active) in assay [2], 0.891 µM (active) in assay [3], 5.62 µM (active) in assay [5] and 2.24 µM (active) in [6].

With `COc1nc(C)nc(Cl)c1NC1=NCCN1`, the Potency result in assay [1], in [2], in assay [3], in [7], in [4] and in [5] was “inactive” in each case. Moreover, the Potency entry in assay [8] was “inactive”.

Turning to `COc1ccc2c(c1)c(CC(=O)O)c(C)n2C(=O)c1ccc(Cl)cc1`, the Potency result in [1], in assay [2], in assay [3], in assay [7], in assay [4] and in [5] was “inactive” each time. The Potency entry in [8] was “inactive”. In addition, the result in [9] was inactive.

Consider `O=C(CCCN1CCC(O)(c2ccc(Cl)cc2)CC1)c1ccc(F)cc1`, for which the Potency entry in assay [1] was “inactive”.

`CC(CCc1ccc(O)cc1)NCCc1ccc(O)c(O)c1` (stereo not drawn): the Potency entry in assay [1] is “inactive”. Besides, the Potency in assay [2] is 12.6 µM (active); in [3] it was 12.6 µM (active); in [4] it was 14.1 µM (active); in assay [6], 10 µM (active); in assay [8], 12.6 µM (active).

Take `Fc1ccc([C@@H]2CCNC[C@H]2COc2ccc3c(c2)OCO3)cc1`: the Potency result in assay [1] was “inactive”. The Potency in assay [2] is 5.62 µM (active); in [3], 5.01 µM (active); in assay [7], 7.08 µM (active); in assay [4], 12.6 µM (active); in assay [5] it was 11.2 µM (active); in assay [6], 3.55 µM (active). The Potency in assay [8] was 7.08 µM (active).

In the case of `Cc1cnc(C(=O)NCCc2ccc(S(=O)(=O)NC(=O)NC3CCCCC3)cc2)cn1`, the Potency result in assay [1], in assay [2], in [3], in assay [7], in assay [4] and in assay [5] was “inactive” in each case. Also, the Potency entry in [8] is “inactive”.

`CN1CCC(=C2c3ccccc3C=Cc3ccccc32)CC1`: the Potency result in assay [1] is “inactive”. For the same molecule, the Potency was 5.01 µM (active) in [2]; 8.91 µM (active) in assay [3]; 11.2 µM (active) in [7]; 12.6 µM (active) in assay [4]; 5.01 µM (active) in assay [5]; 2.82 µM (active) in assay [6]. The Potency in [8] was 11.2 µM (active).

On to `Nc1ccn([C@H]2CC[C@@H](CO)O2)c(=O)n1`, for which the Potency result in assay [1], in assay [2], in assay [3], in [7], in assay [4] and in assay [5] was “inactive” throughout. In addition, the Potency entry in [6] and in [8] was “inactive” each time.

In the case of `CCC1(c2ccccc2)C(=O)NCNC1=O`, the Potency result in [1], in [2], in [3], in assay [7], in assay [4] and in assay [5] was “inactive” in each case. Also, the Potency result in assay [6] and in [8] was “inactive” throughout.

`CN1CCN(C2=Nc3cc(Cl)ccc3Nc3ccccc32)CC1`: in assay [1], the Potency result is “inactive”.

Consider `O=C(c1ccc(F)cc1)C1CCN(CCn2c(=O)[nH]c3ccccc3c2=O)CC1`, for which the Potency entry in [1] was “inactive”. In addition, the Potency was 3.16 µM (active) in assay [2]; 5.62 µM (active) in assay [3]; 7.08 µM (active) in assay [7]; 3.98 µM (active) in [4]; 6.31 µM (active) in [5]; 1.58 µM (active) in [6]. The Potency in assay [8] was 3.98 µM (active).

Regarding `CN(C)c1nc(N(C)C)nc(N(C)C)n1`, the Potency entry in assay [1], in [2], in assay [3], in assay [7], in [4] and in assay [5] was “inactive” in each case. For the same molecule, the Potency entry in [6], in assay [8] and in [10] was “inactive” each time.

For the molecule `O=c1c(O)c(-c2ccc(O)c(O)c2)oc2cc(O)cc(O)c12`, the Potency entry in [1] is “inactive”.

Turning to `CCc1cccc2c3c([nH]c12)C(CC)(CC(=O)O)OCC3` (stereo not drawn), the Potency entry in [1], in [2], in assay [3], in assay [7], in assay [4] and in assay [5] was “inactive” throughout. In addition, in [8], the Potency result is “inactive”.

With `CNCCCC12CCC(c3ccccc31)c1ccccc12`, in [1], the Potency entry was “inactive”. Moreover, the Potency in assay [2] was 11.2 µM (active); in assay [3], 8.91 µM (active); in assay [7] it was 10 µM (active); in assay [5] it was 11.2 µM (active); in assay [6], 5.01 µM (active).

In the case of `NC(=O)OCC(COC(N)=O)c1ccccc1`, the Potency entry in assay [1], in assay [2], in assay [3], in [7], in [4] and in assay [5] was “inactive” throughout. In addition, the Potency result in assay [6] and in assay [8] was “inactive” in each case.

In the case of `COc1ccc2[nH]cc(CCNC(C)=O)c2c1`, the Potency entry in [1], in assay [2], in assay [3], in assay [7], in assay [4] and in assay [5] was “inactive” in each case. Besides, the Potency entry in assay [6] and in assay [8] was “inactive” each time.

Consider `Cn1c(=O)c2[nH]cnc2n(C)c1=O`, for which the Potency result in assay [1], in assay [2], in assay [3], in assay [7], in [4] and in [5] was “inactive” each time. In addition, the Potency result in [6] and in [8] was “inactive” each time.

Take `Clc1ccccc1C(c1ccccc1)(c1ccccc1)n1ccnc1`: the Potency in assay [2] is 0.251 µM (active); in assay [3], 0.316 µM (active); in assay [7] it was 0.447 µM (active); in assay [4] it was 0.631 µM (active); in assay [5], 1.78 µM (active); in assay [6], 0.355 µM (active). In addition, in assay [8], the Potency was 0.316 µM (active).

Regarding `CC(C)NCC(O)c1ccc(O)c(O)c1` (stereo not drawn), the Potency entry in assay [1], in assay [2], in [7] and in assay [5] was “inactive” throughout.

Take `CN1C2CCC1CC(OC(=O)C(CO)c1ccccc1)C2` (stereo not drawn): the Potency result in [7], in assay [4], in [8] and in [10] was “inactive” throughout.

`CCCCc1oc2ccccc2c1C(=O)c1cc(I)c(OCCN(CC)CC)c(I)c1`: the Potency in assay [2] was 2.82 µM (active); in [3] it was 2.51 µM (active); in assay [7] it was 2.82 µM (active); in assay [4], 7.08 µM (active); in assay [5] it was 6.31 µM (active); in [6], 2.24 µM (active). The Potency in assay [8] is 3.98 µM (active).

On to `NS(=O)(=O)c1cc2c(cc1Cl)NCNS2(=O)=O`, for which the Potency result in assay [1], in assay [2], in [7], in [4], in assay [5] and in assay [8] was “inactive” in each case.

In the case of `O=C(C1CCCCC1)N1CC(=O)N2CCc3ccccc3C2C1` (stereo not drawn), the Potency result in assay [1] is “inactive”. Moreover, the Potency in assay [6] is 12.6 µM (active).

As for `CN(C)CCC=C1c2ccccc2C=Cc2ccccc21`, the Potency in assay [2] is 5.01 µM (active); in assay [3], 11.2 µM (active); in [7], 11.2 µM (active); in [6], 5.01 µM (active); in assay [8], 12.6 µM (active).
